In the library only some 3.5% were active in any assay of this set; here they are far more common.
Rv3671c inh = inhibitors of M. tuberculosis serine protease Rv3671c; inhibition, % at 5.96 µM; 320,000 compounds, 0.048% hits; in the data active = inhibition above about 38%;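 also: extracellular domain of Rv3671c used as enzyme; 0% = enzyme with DMSO and 100% = no enzyme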
GDH-TPI counter-1 = inhibits GDH-TPI coupling enzymes, artifact for Mtb FBA screen. GDH-TPI coupled enzyme counterscreen, NADH absorbance. inhibition, % at 4.8 µM. 360,000 compounds, 1.2% hits; in the data active = inhibition above about 30%;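 also: 0% = DMSO wells and 100% = wells lacking the enzyme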
Mtb UGM inh = blocks M. tuberculosis UGM enzyme. P9WIQ1. purified UGM, fluorescence polarization probe displacement. inhibition, % at 10 µM. 320,000 compounds, 0.06% hits. AID 504406; in the data active = inhibition above about 10%, passing the limit was not always enough
Mtb betalactam = beta-lactam sensitization of Mtb H37Rv. M. tuberculosis H37Rv growth with meropenem, percent inhibition. inhibition, % at 25 µM. 330,000 compounds, 0.27% hits. AID 434955; call rule not given here;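 also: growth measured after seven days incubation then overnight dye step; 0% = bacteria only wells and 100% = bacteria with antibiotic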
Mtb FBA inh = inhibits M. tuberculosis FBA enzyme; P9WQA3; purified M. tuberculosis FBA, fluorescence read-out; inhibition, % at 1 µM; 360,000 compounds, 2.3% hits;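 also: 0% = vehicle and 100% = reference inhibitor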
Mtb FBA inh conf = Mtb FBA inhibition, confirmed; purified M. tuberculosis FBA, fluorescence read-out; AID 651616; inhibition, % at 1 µM; shares compounds with Mtb FBA inh; 5,600 compounds, 78% hits;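 also: 0% = vehicle wells and 100% = reference inhibitor wells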
GDH-TPI counter-2 = counter-screen for M. tuberculosis FBA inhibitors: GDH-TPI coupled enzyme inhibition | GDH-TPI coupled enzyme counterscreen, fluorescence | shares compounds with Mtb FBA inh | 5,600 compounds, 81% hits | inhibition, % at 1 µM; in the data active = inhibition above about 10%
* hit, by the source's call; . = no result given; + = active, no number. Rule as the data show it, unless noted: active = inhibition above about 27%; inactive = the rest.

SMILES | Rv3671c inh | GDH-TPI counter-1 | Mtb UGM inh | Mtb betalactam | Mtb FBA inh | Mtb FBA inh conf | GDH-TPI counter-2
CCc1ccccc1N(C(=O)c1snc(C(N)=O)c1N)C(C(=O)NCC1CCCO1)c1ccc(OC)c(OC)c1 (configuration not stated) | . | 24.4 | . | . | 62.0* | + | +
Fc1ccc(-c2cnc(-c3cccs3)o2)cc1 | -1.1 | 11.5 | -0.1 | 4.5 | 60.6* | 81.2* | 70.5*
COc1ccc(CN2CCNC(=O)C2CC(=O)N2CCCN(C(C)=O)CC2)cc1OC (configuration not stated) | 8.2 | 10.9 | -1.5 | 8.6 | 3.2 | . | .
CCOC(=O)N1CCC2(CC1)CC(=O)c1c(ccc3oc(C(=O)O)c(C)c13)O2 | -5.8 | 26.7 | 2.2 | -9.5 | 81.5* | 33.3* | 30.1*
COc1ccc(S(=O)(=O)Cc2ccc(C(=O)NCc3ccco3)o2)cc1 | 1.1 | 1.0 | 1.0 | -6.3 | -0.3 | . | .
CCCN1CCN(CCCNC(=O)c2cc3c(=O)oc4ccc(C)cc4c3s2)CC1 | 6.1 | 7.7 | -1.6 | -3.7 | 5.5 | . | .
COc1cccc2c(=O)c(C/C=C(/C)Cl)c(C)[nH]c12 | -0.9 | 4.4 | 0.1 | 16.2 | 39.4* | 49.8* | 41.6*
CCc1cc2c(=O)c(-c3nc4ccccc4n3C)c(C)oc2c(CN(CC)CC)c1O | -0.7 | 16.1 | 2.1 | -13.7 | 13.7 | . | .
Cc1cc2cc3c(C)cc(=O)oc3c(C)c2o1 | 0.4 | -1.4 | -0.5 | 6.3 | 5.8 | . | .
CC(=O)NCCNc1nc2cc(-c3ccc4c(ccn4C)c3)sc2c(=O)n1C | . | 10.6 | . | . | 32.8* | 78.0* | 83.1*

Assay outcomes deposited in PubChem by several laboratories.
